# Assay results taken from ChEMBL document CHEMBL1157539, “Thousands of chemical starting points for antimalarial lead identification” (Nature, 2010).
# Tests used:
# Type in all cases: functional
# [1] = system: Plasmodium falciparum; experiment: GSK_TCMDC: Inhibition of Plasmodium falciparum 3D7 in whole red blood cells, using parasite LDH activity as an index of growth. Test compounds present at 2uM
# [2] = system: Plasmodium falciparum; experiment: GSK_TCMDC: Inhibition of Plasmodium falciparum Dd2 in whole red blood cells, using parasite LDH activity as an index of growth. Test compounds present at 2uM
# [3] = system: HepG2; experiment: GSK_TCMDC: Percent inhibition of human HepG2 cell line. Test compounds present at 10uM.
Structure (SMILES),Inhibition [1] [%],Inhibition [2] [%],Inhibition [3] [%]
COc1ccc2nccc(NC(=O)N3CCC(NCCOc4cc(F)cc(F)c4)CC3)c2n1.O=C(O)C(=O)O,86,38,14
COc1ccc(NCCCNc2ccnc3ccccc23)cc1,88,17,34
Cc1ccc2nc(-c3ccc(C(=O)NC4CCN(Cc5ccccc5)CC4)cc3)[nH]c2c1C,100,46,22
O=C(O)C(F)(F)F.O=S(=O)(NCCN1CCCC1)c1cccc(-c2cccc(CNCc3ccsc3)c2)c1,100,55,69
Cc1cccc2nc(-c3ccc(-c4ccc(CNCc5ccc(CN)cc5)cc4)s3)[nH]c12.O=C(O)C(F)(F)F,100,85,4
Cl.N=C(N)c1ccc(NN=Cc2ccc(Oc3ccc(C(=N)N)cc3)cc2)cc1,99,100,18
O=C(CC(=O)C(F)(F)F)c1ccccc1[N+](=O)[O-],97,95,65
O=C(O)C(F)(F)F.c1cncc(CCNCc2ccc(-c3ccc(-c4nc5ccccc5[nH]4)s3)cc2)c1,100,99,35
FC(F)(F)c1ccc2[nH]c(-c3cccc(-c4ccc(CNCc5cnn(-c6ccccc6)n5)cc4)c3)nc2c1.O=C(O)C(F)(F)F,100,67,14
CCOc1cc2ncnc(Nc3cc(Cl)c(Cl)c(Cl)c3)c2cc1OCC.Cl,100,98,11
CC(O)C1CCCCN1C(=O)c1cccc(-c2ccc(-c3nc4cc(C(F)(F)F)ccc4[nH]3)cc2)c1 (stereo not given),100,100,33
COc1c(C2CCN(CCCCNC(=O)c3oc(-c4ccc(Cl)cc4)cc3CO)CC2)ccc2c1CCCC2,100,95,80
O=C(Cc1c[nH]cn1)Nc1cccc(-c2cccc(-c3nc4cc(F)ccc4[nH]3)c2)c1,100,97,21
O=C(NC1CCN(Cc2ccccc2)CC1)c1ccc(CNC2CCN(Cc3ccccc3)CC2)cc1.O=C(O)C(F)(F)F,99,58,14
Cc1cccc2nc(-c3ccc(-c4cccc(NC(=O)Nc5ccc6c(c5)OCO6)c4)cc3)[nH]c12,100,39,28
O=C(O)C(F)(F)F.Oc1ccc(CCCNc2nc(NCc3ccccc3-c3ccccc3)nc(N3CCNCC3)n2)cc1,94,48,39
Nc1ccc2nc(C=Cc3ccc(Cl)cc3)[nH]c2c1,91,83,19
O=C(Nc1ccc(Oc2ccccc2)cc1)N(CCN1CCCC1)Cc1ccc(-c2ccc(CN3CCNCC3)cc2)cc1.O=C(O)C(F)(F)F,88,90,48
CCOc1ccc2c(c1)C(C)(c1ccc3c(c1)C(C)CC(C)(C)N3)CC(C)(C)N2 (stereo not given),94,3,5
CCCCCCn1c(Sc2ccc(C#N)c([N+](=O)[O-])c2)nnc1-c1ccc(N(C)C)cc1,92,25,0
CCNc1cc(C(=O)N[C@@H](Cc2ccccc2)[C@H](O)CNC2(C)CCCCC2)cc(N2CCCCS2(=O)=O)c1.Cl,100,98,13
Nc1ncc(-c2cn[nH]c2)cc1-c1nc2ccc(Cl)cc2[nH]1,100,100,46
CC(C)NCc1cccc(-c2cccc(NC(=O)c3ccc(C#N)cc3)c2)c1.O=C(O)C(F)(F)F,97,20,18
O=C(C=Cc1ccc(Cl)c(Cl)c1)NCCCCCN1CCC(CCCNC(=O)C2CC2c2ccccc2)CC1 (stereo not given),95,12,45
O=C(NCCCCCN1CCC(c2c[nH]c3ccccc23)CC1)Nc1cccc(I)c1,99,11,70
CN1CCN(S(=O)(=O)c2cccc(Nc3nccc(N(C)c4ccc5c(c4)nc(NC(=O)c4cccs4)n5C)n3)c2)CC1,99,59,25
O=c1c(Br)c(C(F)(F)F)[nH]c2ccc(Oc3ccccc3)cc12,91,17,6
CCCCN(CCCC)CCCCNc1c2ccccc2nc2ccccc12.Cl,100,100,36
CC(C)NCc1ccc(-c2cccc(NC(=O)c3ccc(F)cc3)c2)cc1.O=C(O)C(F)(F)F,91,7,28
O=C(Nc1ccc(C(F)(F)F)cc1)Nc1ccccc1N1CCNCC1.O=C(O)C(F)(F)F,94,69,39
